Experimental data taken from ChEMBL document CHEMBL1157539, “Thousands of chemical starting points for antimalarial lead identification” (Nature, 2010).

What follows are molecules tested on HepG2 (assay: GSK_TCMDC: Percent inhibition of human HepG2 cell line. Test compounds present at 10uM.).
Format: functional

SMILES	Inhibition [%]
CCN(CCO)CCc1cccc(Nc2nccc(-c3c(-c4ccc(NC(=O)C(C)(C)C)cc4)nn4ccccc34)n2)c1.Cl	62
CN(CCCNC(=S)NC12CC3CC(CC(C3)C1)C2)CCCNc1ccnc2cc(Cl)ccc12	73
COc1ccc2nc3cc(Cl)ccc3c(NCCNCC(O)CO)c2n1.Cl (configuration not stated)	12
N#Cc1cccc(CN2CCCN(Cc3ccc(C(=O)Nc4ccc(Cl)cc4)cc3)CC2)c1.O=C(O)C(F)(F)F	48
O=C(CCc1c[nH]cn1)Nc1ccc(-c2ccc(-c3nc4cc(F)ccc4[nH]3)cc2)cc1	26
COc1ccccc1C1CCN(C2CCC(NC(=O)/C=C/c3ccc(F)c(F)c3)CC2)CC1 (configuration not stated)	49
Cc1cccc2[nH]cc(C3CCN(CCC4CCN(C(=O)/C=C/c5ccc(Cl)c(Cl)c5)CC4)CC3)c12	13
COC(=O)[C@@H](NC(=O)[C@@H](Nc1ccc(C#N)c2ccccc12)C(C)(C)C)c1ccc(O)cc1	0
CC(C)N1CCN(C(CN2CCN(CCCOc3cccc(-c4ccccc4)c3)CC2)c2ccc(F)cc2)CC1.Cl (configuration not stated)	100
Cn1cnc2c(SCc3ccc(OCc4ccccc4)cc3)ncnc21	1
O=C(c1cccc(-c2cccc(-c3nc4cc(C(F)(F)F)ccc4[nH]3)c2)c1)N1CCCCC1CN1CCC(O)C1 (configuration not stated)	51
COc1ccc2nccc(N/N=C/c3cccc([N+](=O)[O-])c3)c2c1	4
